# High-throughput results as filed in PubChem BioAssay.
# Rows were chosen to be rich in hits. Some 8.1% of all compounds tested hit in one or more screens of this group.
# MCF10A rereplic = induces DNA re-replication in MCF 10a normal breast cells | AID 624296 | 350,000 tested, 2.9% active | MCF 10A DNA re-replication, Hoechst nuclear intensity, 48 h | Potency, µM (highest dose often 46.1 µM), actives largely listed as activators; also: nearly all actives have a fitted effect of over 50% in size
# KB-3-1 tox = KB-3-1 parental cell cytotoxicity; KB-3-1 viability, CellTiter-Glo ATP luminescence, 72 h; Potency, µM (series often up to 46.1 µM), actives largely listed as cytotoxic; 400,000 tested, 1.4% active; AID 1347075; also: nearly all actives have a fitted effect of over 60% in size
#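 Screening of KB-3-1 cells (DMEM, 10% FBS, phenol-red free) ran from lowest to highest compound concentration; after 72 h at 37 °C viability was read luminescently and curves fitted.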
# KB-V1 cytotox = kills drug-selected multidrug resistant KB-V1 cells | KB-V1 MDR cells viability, CellTiter-Glo, 72 h | Potency, µM (titrated, usually from 46.1 µM), most hits filed as cytotoxic | 400,000 tested, 3.4% active | AID 1347076; also: nearly all actives have a fitted effect of over 60% in size
#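 Cytotoxicity via CellTiter-Glo luminescence after 72 h compound exposure at 37 degrees C. Cells: drug-selected KB-V1 line, DMEM phenol-red free plus 10% FBS. Compounds tested at multiple concentrations; normalized data fitted to concentration-effect curves.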
# ELG1 DNA repair = ELG1-dependent DNA repair inhibition. Potency, µM (series often up to 46.1 µM), usual class: inhibitors. 330,000 tested, 2.3% active. HEK293T ELG1-luciferase reporter, luminescence, 16 h; DNA damage induced by 5-fluorouridine; also: nearly all actives have a fitted effect of over 55% in size
#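 Quantitative HTS, concentration-response format. 2,000 cells/well co-treated with 5-fluorouridine and compound, 16 hr in 5% CO2 at 37 °C; ONE-Glo luminescence read after 30 min.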
# SW480 rerep = inducers of DNA re-replication in SW480 colon cancer cells; SW480 DNA re-replication, Hoechst DNA content imaging, 48 h; 340,000 tested, 1.8% active; Potency, µM (doses to about 46.1 µM), most hits filed as activators; also: nearly all actives have a fitted effect of over 55% in size
#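 Readout is total intensity of Hoechst-stained nuclei, excited at 405 nm and collected at 500-530 nm. Compound treatment lasted 48 hr at 37 C in 5% CO2 before staining.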
# A number is an active result; - = inactive; ? = inconclusive; . = no result given; ! = a repeat was not active. Calls follow the shape of the dose curve; as a rule, active = well fitted curve in the direction sought with a large enough effect; inconclusive = small, poorly fitted or top-dose-only effect, or another doubt; inactive = no such curve, though single readings can be large; an effect the other way counts as inactive or inconclusive.
SMILES,MCF10A rereplic,KB-3-1 tox,KB-V1 cytotox,ELG1 DNA repair,SW480 rerep
CCC(C)(C)n1nnnc1CN1CCC(NC(=O)c2ccccc2C)CC1,-,-,-,-,-
CCCn1nc(NC(=O)CC(C)C)c2cc3cccc(C)c3nc21,10.3µM,-,-,-,10.3µM
Cc1ccc(/C=N\Nc2cn[nH]c(=O)c2Cl)cc1,-,7.08µM,?,?,-
CCOCCCNC(=O)C1CCC(CNS(=O)(=O)c2cccc3nsnc23)CC1 (stereo not given),-,-,20.6µM,-,-
O=C1NC(=S)N/C1=C/c1cc([N+](=O)[O-])ccc1O,-,-,-,-,10µM
O=C(O)c1cc(O)ccc1N=Nc1ccccc1,23µM,-,-,-,?
CN(CCNC(=O)c1cc2c(=O)n(C)c3ccccc3c2n1C)Cc1ccccc1,20.6µM,?,-,?,-
CC1Cc2cccc3ccc(=O)n(c23)C1 (stereo not given),-,-,?,.,-
N#CCCN(C(=O)CCl)c1cccc(Cl)c1,?,20.6µM,?,?,2.59µM
COc1ccc(C(C(=O)NC2CCCC2)N(C(=O)c2snc(-c3ccc(F)cc3)c2N)c2ccc(OC)cc2)cc1 (stereo not given),-,-,-,-,-
Cc1cc(Cl)ccc1OCc1n[nH]c(=S)n1C1CCCCC1,26µM,-,-,-,-
COC(=O)c1c(C)[nH]c(C(=O)C(C)OC(=O)C2CC2C)c1C (stereo not given),-,-,-,-,-
CCCN(CC1CC1)C(=O)CSc1ncnc2sc(C)c(C)c12,-,-,-,18µM,-
O=C(CCCN1C(=O)/C(=C\c2cccs2)SC1=S)Nc1cccnc1,?,-,?,-,?
O=c1c2cc(N3CCOCC3)ccc2[nH]c(=S)n1Cc1cccc(Cl)c1,?,-,?,-,-
CC(=O)NC(Cc1cccc(F)c1)C(=O)NC1CCN(c2ncccc2[N+](=O)[O-])CC1 (stereo not given),-,-,-,-,-
N=c1cc(C2(O)CCCCC2)n2c(nc3ccccc32)s1,18µM,?,16µM,?,?
O=C(O)CC1(CC(=O)NCc2ccncc2)CCCCC1,-,-,-,?,-
Cc1cc(C(F)(F)F)nc(SCCN2CCOCC2)c1C#N,-,-,-,-,-
O=C(CSc1nnc(Cn2nnc(-c3ccccc3)n2)n1-c1ccccc1)Nc1ccccc1,-,-,15µM,-,-
CCC(=O)N1CCN=C1SCc1cccc(C(F)(F)F)c1,-,-,?,?,-
Nc1cccc2c1C(=O)N(CCOc1ccccc1F)C2=O,18µM,-,-,?,?
COc1ccc(-c2cc(-c3ccccc3)nc(SCC(=O)Nc3ncc(C)s3)c2C#N)cc1,-,-,9.2µM,?,-
COc1ccccc1NC(=O)Cn1nnc(C(=O)NCc2cccs2)c1N,1.16µM,2.06µM!,5.8µM,-,?
Cn1c2c(c(=O)n(C)c1=O)C(C(F)(F)F)(C(F)(F)F)N=C(c1ccccc1Cl)N2,-,?,?,?,-
SMILES,MCF10A rereplic,KB-3-1 tox,KB-V1 cytotox,ELG1 DNA repair,SW480 rerep
Cc1ccc(S(=O)(=O)CC(N)=O)cc1,?,-,-,-,-
CCOc1ccccc1Nc1ccnc2cc(Cl)ccc12,?,-,?,-,?
CCCC1(C2CCCC2)NC(=O)NC1=O (stereo not given),-,-,-,.,-
O=c1c2sc3ccccc3c2n(Cc2cccc(C(F)(F)F)c2)c(=O)n1Cc1ccco1,.,-,-,.,.
C[C@@H]1CN([C@@H](C)CO)C(=O)CCCn2nncc2CO[C@H]1CN(C)C(=O)CCC(F)(F)F,.,-,-,.,.
CCCCNC(=O)c1nc(-c2cnc(C)cn2)oc1-c1ccc(Cl)cc1,.,-,-,.,.
CC(=Nc1ccccc1)c1sc2ccccc2c1O,?,-,21µM,?,-
CCNC(=O)CSc1nc2ccccc2c(=O)n1-c1cc(OC)ccc1OC,-,-,18.4µM,-,-
O=C(Nc1cccnc1)c1cc(-c2ccc(Br)cc2)nc2ccccc12,?,-,-,?,-
COc1ccc(CNC(=O)CC2C[C@H](C(=O)N3CCCCC3)[C@@]3(C)c4[nH]c5ccccc5c4CCN3C2=O)cc1OC (stereo not given in full),-,-,-,-,-
Cc1nc(C(F)(F)F)c(C(=O)N/N=C(\N)c2ccccn2)s1,?,?,?,?,7.31µM
CC(=O)Nc1ccc(NC(=O)c2ccc3c(c2)NC(=O)c2ccccc2S3)cc1,.,-,?,.,.
CC1=C(C(=O)Nc2cccc(Cl)c2C)C2(CCCCCC2)OC1=O,.,-,-,.,.
CCCCNC(=O)C(NC(=O)c1ccccc1)C(=O)c1ccccc1 (stereo not given),.,-,?,.,.
Cc1[nH]c2ccccc2c1CN1CCC(Cc2ccccc2)CC1,-,-,18.4µM,?,?
CCOc1ccccc1Nc1nc2ccc(C)cc2n2cnnc12,-,-,?,-,-
